Shown are actives, neighbours in structure and some others; about 3% of the full set was active somewhere.
Peg3 promoter: inhibitors of Peg3 promoter. HeLa PEG-Prom luciferase reporter, luminescence, overnight. inhibition, % at 20 µM. hit rate 1.7% among 360,000. AID 588405;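 active = inhibition of at least 50% at 20 µM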
KKLEB tox: counter-screen for CF NF-kB inhibitors: cytotoxicity; hit rate 0.36% among 360,000; activity change (cytotoxicity), % at 5 µM; KKLEB CF airway cells viability, ATPlite luminescence, overnight; active compounds read low; cells stimulated with P. aeruginosa culture filtrate;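 active = corrected activity change at or below -50% at 5 µM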
MITF TRPM1 inh: MITF TRPM1 promoter inhibition in SK-MEL-5 cells; SK-MEL-5 TRPM1 promoter luciferase, 24 h; inhibition, % at 12.5 µM; hit rate 0.83% among 330,000; AID 488899;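 active = mean inhibition across replicates of 60% or more, whatever share of single replicates reaches that level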
CF NFkB inh: inhibitors of cystic fibrosis induced NF-kB; KKLEB NF-kB-GFP reporter, PAF-induced, GFP fluorescence overnight; inhibition, % at 5 µM; hit rate 0.86% among 360,000; AID 588850;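 active = at least 50% inhibition at 5 µM, scaled per plate between neutral and stimulator controls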;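 note: PAF is a Pseudomonas aeruginosa culture filtrate used as stimulus; plate controls were PAF-stimulated DMSO wells for no effect and unstimulated DMSO wells for full effect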
HIF-2a block: HIF-2a inhibition; 786-0 RCC cells HIF-2a reporter, luciferase luminescence, overnight; inhibition, % at 18.8 µM; hit rate 0.72% among 360,000; AID 624352;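 active = inhibition of the luminescence signal of 40% or more relative to plate controls, in a single-dose primary screen at 18.75 µM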
EBV LMP1 NFkB: reduces LMP1-driven NF-kappaB luciferase signal | hit rate 0.69% among 350,000 | LMP1-induced NF-kappaB luciferase reporter cells, luminescence | AID 504558 | inhibition, % at 12.5 µM; in the data active = inhibition above about 41%;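 note: 0% = neutral control wells and 100% = reference inhibitor control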
* = called active by the depositor; u = inconclusive; x = no result given.

SMILES	Peg3 promoter	KKLEB tox	MITF TRPM1 inh	CF NFkB inh	HIF-2a block	EBV LMP1 NFkB
O=[N+]([O-])c1ccc2[nH]cc(S(=O)(=O)N3CCN(c4cccc(Cl)c4)CC3)c2c1	60.0*	0.8	-0.4	12.9	6.6	-8.8
CC(C)=CCc1cc([C@@H]2COc3c(ccc4c3C=CC(C)(C)O4)C2)c(O)cc1O	83.8*	-6.2	29.6	-8.2	-3.7	17.2
Cc1ccc(Nc2nc(N)c3ccccc3n2)cc1C	-19.8	-54.4*	5.6	-3.1	-26.4	17.9
CC(C)CC(=O)/C(=C/c1ccc(N(C)C)cc1)n1cncn1	-9.2	3.9	10.5	-7.1	-1.3	3.8
COCc1cc(C)nc(OCC(=O)N/N=C/c2ccc(-c3cc([N+](=O)[O-])ccc3Cl)o2)c1C#N	54.2*	-17.2	3.8	8.3	2.2	9.3
O=C(Nc1cccc(Cl)c1N1CCOCC1)c1cc([N+](=O)[O-])ccc1N1CCOCC1	27.1	-1.8	-5.8	-18.4	5.7	2.4
CC1CCN(S(=O)(=O)N2CCC(C(=O)NC(C)c3ccccc3)CC2)CC1 (configuration not stated)	1.2	-13.1	x	11.9	10.2	3.9
CCCCN(CCCC)C(=S)N/N=C/c1c(C)[nH]n(-c2ccccc2)c1=O	72.2*	-6.9	42.7	-15.4	1.1	39.0
COC(=O)c1ccc(CNC(=O)c2ccccc2C(=O)NCC2(CBr)OCCO2)cc1	0.2	0.2	x	-7.4	10.9	-7.9
c1ccc(COc2ccc(-c3cc4nc(NCCN5CCOCC5)ccn4n3)cc2)cc1	-162.8	-6.5	x	24.9	-250.6	x
O=C(NCc1ccccc1)c1cc(C2CCCCN2S(=O)(=O)c2cccs2)on1 (configuration not stated)	12.5	6.0	x	1.3	-4.3	x
CC(C)c1ccc(-c2nnn(CCC(=O)O)n2)cc1	30.9	3.4	86.7*	-9.6	88.9*	44.9*
CC(C)(C)C(=O)c1c(N)[nH]c(C(=O)c2ccccc2)c1-c1cc2ccccc2nc1Cl	x	x	x	x	5.9	x
O=C(O)C1C2CCCCC2=C2CCCCC2C1C(=O)O (configuration not stated)	53.1*	-13.7	-6.7	19.3	23.5	0.8
CC12CCC(O)CC1=CCC1C2CCC2(C)C3=NN=CC3CC12 (configuration not stated)	51.2*	-11.0	3.3	38.1	6.7	1.9
C[C@@H]1CN([C@H](C)CO)S(=O)(=O)c2ccc(Br)cc2O[C@@H]1CN(C)C(=O)Nc1ccc(C(F)(F)F)cc1	19.6	-16.6	x	9.6	6.5	-6.4
COc1ccccc1-c1cc(C(=O)NC2CCN(C)CC2)c2ccc(Cl)c(C)c2n1	105.3*	-31.5	7.7	12.6	7.2	-23.4
CCOC(=O)c1sc(NC(=O)CSc2nnc(C(C)C)n2CC)nc1C	52.0*	-8.7	1.7	-4.3	5.0	-8.8
Cn1c(N)c(C(=O)COC(=O)c2ccccc2C(=O)c2ccccc2)c(=O)n(C)c1=O	7.3	2.8	x	-4.0	15.2	-2.8
CCC(c1nc2ccccc2[nH]1)n1c(=O)c(-c2ccco2)nc2ccccc21 (configuration not stated)	x	x	x	x	17.0	x
COc1ccc(Cl)cc1-c1cc(C(=O)NCc2cccs2)[nH]n1	-1.3	18.8	x	-45.0	5.2	x
COc1cc(/C=C2\SC(N)=NC2=O)ccc1O	15.6	-15.7	3.8	73.4*	30.8	-13.4
CCOC(=O)CN(c1sc(C)c(C)c1C(=O)OCC)S(=O)(=O)c1ccc(C)cc1	8.8	-6.8	x	8.1	-34.9	-8.3
COc1cc(OC)c2c(-c3cccc(-c4ccc(C(C)=O)cc4)c3)cc(=O)oc2c1	-11.8	-6.1	42.2	55.3*	1.2	-0.7
Cc1cccc(C)c1NC(=O)C1(C)CCC(=O)N1C1CC1 (configuration not stated)	-2.6	-15.5	x	11.1	-2.3	x
SMILES	Peg3 promoter	KKLEB tox	MITF TRPM1 inh	CF NFkB inh	HIF-2a block	EBV LMP1 NFkB
Cc1c(Cl)ccc2c(C(=O)NCCN3CCCCC3)cc(-c3ccccn3)nc12	68.0*	-4.1	12.6	3.1	-6.3	-18.2
COc1ccccc1-c1cn(CC[C@H]2CC[C@@H](NS(=O)(=O)c3ccccc3C)[C@@H](CO)O2)nn1	x	x	x	x	3.0	x
Cc1ccc(NC(=S)N/N=C/c2c(Cl)cccc2Cl)c(C)c1	-102.5	-8.0	-9.2	50.2*	-145.0	11.9
CC(=O)Nc1nc2cc3c(cc2s1)OCO3	-222.3	8.8	x	-21.7	-230.3	-10.8
CCC(=O)N[C@H]1C=C[C@H](CC(=O)OC)O[C@@H]1CO	x	x	x	x	15.2	x
O=C1C(Br)=C(c2ccccc2)C(c2ccccc2)=C1c1ccccc1	104.7*	-74.1*	80.0*	78.6*	9.6	4.1
CCOc1cc(N2CCOCC2)c(OCC)cc1NC(=O)c1ccc(OCc2c(C)noc2C)c(OC)c1	50.5*	15.2	-5.6	-17.8	7.3	4.5
COc1cc(CN2C[C@@H](CO)O[C@@H](n3cnc4c(N5CCN(C)CC5)ncnc43)C2)cc(OC)c1OC	1.8	21.5	x	-4.2	-0.7	x
CCOC(=O)CCC(NC(=O)c1ccc(Nc2nc3ccccc3nc2C(=O)OCC)cc1)C(=O)OCC (configuration not stated)	28.8	-7.3	4.6	31.6	-1.3	-4.3
C[C@H](CO)N1C[C@H](C)[C@@H](CN(C)Cc2ccc(-c3ccccc3)cc2)Oc2c(NC(=O)Nc3ccc4c(c3)OCO4)cccc2C1=O	94.0*	-2.0	1.0	6.4	-46.5	1.4
CCOC(=O)c1c(CSC(=N)N)n(-c2ccc(C)cc2)c2cc(Br)c(OC(C)=O)cc12	53.9*	7.2	u	12.5	13.4	-75.9
O=C(CNc1cccc([N+](=O)[O-])c1)N/N=C/c1ccc([N+](=O)[O-])o1	14.2	9.3	77.9*	-23.9	-23.0	-11.2
O=C(CN1C(=O)/C(=C/c2ccc(C(F)(F)F)cc2)Sc2ccccc21)NCCCN1CCOCC1	6.7	-8.7	-15.4	19.8	-17.7	2.0
COc1ccc(CCNC(=O)Nc2nc(CN)cs2)cc1OC	8.4	10.1	x	-6.6	2.9	x
COC(=O)[C@@]1(C)[C@H]2C(=O)N(Cc3ccccc3)C(=O)[C@H]2[C@H]2CN=C(SCc3ccc(C#N)cc3)N21	3.7	-0.2	-4.5	-12.0	10.3	12.1
Cc1cc(C)c(OCCNCc2ccccc2)c(C)c1	-10.9	-5.0	0.0	10.1	7.1	-16.6
CCN(CC)C(=O)C1=C(C)N(Cc2ccc(C(C)(C)C)cc2)C(=O)C(CC(=O)NCCCCc2ccccc2)C1 (configuration not stated)	7.7	-7.5	x	19.3	4.5	-3.3
N#CC(=C1C=CC(=NO)C(Cl)=C1)c1ccc(Cl)cc1	15.2	-2.5	-6.8	53.2*	-27.0	-15.8
CCOc1ccc2nc(Nc3nc(CSc4nnnn4-c4ccccc4)cc(=O)[nH]3)nc(C)c2c1	-19.3	-9.5	5.0	13.7	9.8	14.3
COC(=O)[C@]12CCCCC=C1N(Cc1ccc(Cl)cc1Cl)C(=O)[C@H](CC(=O)NCCC(C)C)C2	x	x	x	x	-4.5	x

Screening data (PubChem BioAssay)
